# The sample as a whole holds a higher share of the strongest signals than the screen did.
# Tests used:
# Assay in all cases: glycan array binding signal (z-score within array); higher = stronger binding
# Details in all cases: glycan notation: IUPAC condensed, linker removed
# Fuc(a1-2)Gal(b1-3)GlcNAc = target: Fuc(a1-2)Gal(b1-3)GlcNAc
# How it was run: (§1)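 The binding signal is a Z-score computed within each array and averaged over linkers. Arrays of the same protein sequence at different concentrations or buffers were also averaged together. Data originate from 3228 arrays in the Consortium for Functional Glycomics database, kept only where the protein sequence was available.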
# [1] = target: Fuc(a1-2)Gal(b1-3)GlcNAc(b1-2)Man(a1-3)[Fuc(a1-2)Gal(b1-3)GlcNAc(b1-2)Man(a1-6)]Man(b1-4)GlcNAc(b1-4)[Fuc(a1-6)]GlcNAc
# How it was run: as §1
# [2] = target: Fuc(a1-2)Gal(b1-4)GlcNAc(b1-2)[Fuc(a1-2)Gal(b1-4)GlcNAc(b1-4)]Man(a1-3)[Fuc(a1-2)Gal(b1-4)GlcNAc(b1-2)Man(a1-6)]Man(b1-4)GlcNAc(b1-4)GlcNAc
# How it was run: as §1
# [3] = target: Fuc(a1-2)Gal(b1-4)[Fuc(a1-3)]GlcNAc(b1-2)Man(a1-3)[Fuc(a1-2)Gal(b1-4)[Fuc(a1-3)]GlcNAc(b1-2)Man(a1-6)]Man(b1-4)GlcNAc(b1-4)GlcNAc
# How it was run: as §1
# [4] = target: Fuc(a1-2)Gal(b1-4)[Fuc(a1-3)]GlcNAc(b1-3)GalNAc
# How it was run: as §1
# [5] = target: Fuc(a1-2)Gal6S(b1-3)GlcNAc
# How it was run: as §1
# Fuc(a1-2)[Gal(a1-3)]Gal = target: Fuc(a1-2)[Gal(a1-3)]Gal
# How it was run: as §1
# [6] = target: Fuc(a1-2)[GalNAc(a1-3)]Gal(b1-4)GlcNAc
# How it was run: as §1
# [7] = target: Fuc(a1-2)[GalNAc(a1-3)]Gal(b1-4)GlcNAc(b1-3)GalNAc
# How it was run: as §1
# [8] = target: Fuc(a1-2)[GalNAc(a1-3)]Gal(b1-4)[Fuc(a1-3)]GlcNAc(b1-3)GalNAc
# How it was run: as §1
# [9] = target: Gal(a1-3)Gal(b1-3)GlcNAc(b1-2)Man(a1-3)[Gal(a1-3)Gal(b1-3)GlcNAc(b1-2)Man(a1-6)]Man(b1-4)GlcNAc(b1-4)GlcNAc
# How it was run: as §1
# [10] = target: Gal(a1-3)Gal(b1-3)[Fuc(a1-4)]GlcNAc(b1-2)Man(a1-3)[Gal(a1-3)Gal(b1-3)[Fuc(a1-4)]GlcNAc(b1-2)Man(a1-6)]Man(b1-4)GlcNAc(b1-4)GlcNAc
# How it was run: as §1
# Gal(a1-4)Gal(b1-4)Glc = target: Gal(a1-4)Gal(b1-4)Glc
# How it was run: as §1
# Gal(a1-6)Glc = target: Gal(a1-6)Glc
# How it was run: as §1
# [11] = target: Gal(b1-3)GlcNAc(a1-6)Gal(b1-4)GlcNAc
# How it was run: as §1
# [12] = target: Gal(b1-4)GlcNAc(b1-2)Man(a1-6)Man(b1-4)GlcNAc(b1-4)GlcNAc
# How it was run: as §1
# [13] = target: Gal(b1-4)GlcNAc(b1-2)[Gal(b1-4)GlcNAc(b1-4)]Man(a1-3)[GlcNAc(b1-4)][Gal(b1-4)GlcNAc(b1-2)[Gal(b1-4)GlcNAc(b1-6)]Man(a1-6)]Man(b1-4)GlcNAc(b1-4)GlcNAc
# How it was run: as §1
# [14] = target: Gal(b1-4)GlcNAc(b1-2)[Gal(b1-4)GlcNAc(b1-6)]Man(a1-6)[Gal(b1-4)GlcNAc(b1-2)Man(a1-3)]Man(b1-4)GlcNAc(b1-4)[Fuc(a1-6)]GlcNAc
# How it was run: as §1
# Gal3S(b1-3)GlcNAc = target: Gal3S(b1-3)GlcNAc
# How it was run: as §1
# GalNAc(b1-3)GalNAc = target: GalNAc(b1-3)GalNAc
# How it was run: as §1
# GalNAc4S6S(b1-4)GlcNAc = target: GalNAc4S6S(b1-4)GlcNAc
# How it was run: as §1
# [15] = target: GlcNAc(a1-4)Gal(b1-4)GlcNAc(b1-3)Gal(b1-4)Glc
# How it was run: as §1
# [16] = target: GlcNAc(a1-4)Gal(b1-4)GlcNAc(b1-3)Gal(b1-4)GlcNAc(b1-3)Gal(b1-4)GlcNAc
# How it was run: as §1
# [17] = target: GlcNAc(a1-4)Gal(b1-4)GlcNAc(b1-3)Gal(b1-4)[Fuc(a1-3)]GlcNAc(b1-3)Gal(b1-4)[Fuc(a1-3)]GlcNAc
# How it was run: as §1
# GlcNAc(b1-3)Man = target: GlcNAc(b1-3)Man
# How it was run: as §1
# [18] = target: GlcNAc(b1-3)[GlcNAc(b1-6)]GalNAc
# How it was run: as §1
# [19] = target: Man(a1-2)Man(a1-3)[Man(a1-2)Man(a1-6)]Man(a1-6)[Man(a1-2)Man(a1-2)Man(a1-3)]Man(b1-4)GlcNAc(b1-4)GlcNAc
# How it was run: as §1
# Man(a1-3)[Man(a1-6)]Man = target: Man(a1-3)[Man(a1-6)]Man
# How it was run: as §1
# [20] = target: Man(a1-3)[Man(a1-6)]Man(a1-6)[Man(a1-3)]Man
# How it was run: as §1
# [21] = target: Neu5Ac(a2-3)Gal(b1-3)[Fuc(a1-4)]GlcNAc
# How it was run: as §1
# [22] = target: Neu5Ac(a2-3)Gal(b1-3)[Fuc(a1-4)]GlcNAc(b1-3)Gal(b1-3)[Fuc(a1-4)]GlcNAc
# How it was run: as §1
# [23] = target: Neu5Ac(a2-3)Gal(b1-4)GlcNAc(b1-2)[Neu5Ac(a2-3)Gal(b1-4)GlcNAc(b1-6)]Man(a1-6)[Neu5Ac(a2-3)Gal(b1-4)GlcNAc(b1-2)Man(a1-3)]Man(b1-4)GlcNAc(b1-4)GlcNAc
# How it was run: as §1
# [24] = target: Neu5Ac(a2-3)Gal(b1-4)GlcNAc(b1-3)Gal(b1-4)[Fuc(a1-3)]GlcNAc
# How it was run: as §1
# [25] = target: Neu5Ac(a2-3)Gal(b1-4)GlcNAc(b1-3)GalNAc
# How it was run: as §1
# [26] = target: Neu5Ac(a2-3)Gal(b1-4)GlcNAc(b1-6)GalNAc
# How it was run: as §1
# [27] = target: Neu5Ac(a2-3)Gal(b1-4)GlcNAc6S
# How it was run: as §1
# [28] = target: Neu5Ac(a2-3)Gal(b1-4)[Fuc(a1-3)]GlcNAc
# How it was run: as §1
# [29] = target: Neu5Ac(a2-3)Gal(b1-4)[Fuc(a1-3)]GlcNAc(b1-3)GalNAc
# How it was run: as §1
# [30] = target: Neu5Ac(a2-6)Gal(b1-4)GlcNAc
# How it was run: as §1
# [31] = target: Neu5Ac(a2-6)Gal(b1-4)GlcNAc(b1-3)Gal(b1-3)GlcNAc
# How it was run: as §1
# [32] = target: Neu5Ac(a2-6)Gal(b1-4)GlcNAc(b1-6)[Gal(b1-3)GlcNAc(b1-3)]Gal(b1-4)Glc
# How it was run: as §1
# [33] = target: Neu5Ac(a2-6)GalNAc(b1-4)GlcNAc
# How it was run: as §1
# [34] = target: Neu5Ac9Ac(a2-3)Gal(b1-4)GlcNAc
# How it was run: as §1
binder,measurement,setting,value
"ArathEULS3 (Arabidopsis thaliana), Q945P1 (protein) MEHHHQHHRHHQRDDGEDDRQSFGVPPPHVDAPPQPHGLYQSQPHFDPYAPTPQAPAPYRSETQFEPHAPPPYRSEPYFETPAPPPSFGHVSHVGHQSPNESYPPEHHRYGGYQQPSNSLLESHGDHSGVTHVAHHSSNQPQSSSGVYHKPDENRLPDNLAGLAGRATVKVYSKAEPNYNLTIRDGKVILAPADPSDEAQHWYKDEKYSTKVKDADGHPCFALVNKATGEAMKHSVGATHPVHLIRYVPDKLDESVLWTESKDFGDGYRTIRMVNNTRLNVDAYHGDSKSGGVRDGTTIVLWDWNKGDNQLWKIFPFILEQKLISEEDLNSAVDHHHHHH",glycan array binding signal (z-score),Fuc(a1-2)Gal(b1-3)GlcNAc,-0.25
same,glycan array binding signal (z-score),[1],0.265
same,glycan array binding signal (z-score),[2],0.36
same,glycan array binding signal (z-score),[3],1.64
same,glycan array binding signal (z-score),[4],11.8
same,glycan array binding signal (z-score),[5],-0.322
same,glycan array binding signal (z-score),Fuc(a1-2)[Gal(a1-3)]Gal,-0.303
same,glycan array binding signal (z-score),[6],-0.305
same,glycan array binding signal (z-score),[7],-0.012
same,glycan array binding signal (z-score),[8],7.35
same,glycan array binding signal (z-score),[9],4.38
same,glycan array binding signal (z-score),[10],0.898
same,glycan array binding signal (z-score),Gal(a1-4)Gal(b1-4)Glc,-0.332
same,glycan array binding signal (z-score),Gal(a1-6)Glc,-0.342
same,glycan array binding signal (z-score),[11],-0.235
same,glycan array binding signal (z-score),[12],2.12
same,glycan array binding signal (z-score),[13],5.54
same,glycan array binding signal (z-score),[14],-0.026
same,glycan array binding signal (z-score),Gal3S(b1-3)GlcNAc,-0.279
same,glycan array binding signal (z-score),GalNAc(b1-3)GalNAc,0.511
same,glycan array binding signal (z-score),GalNAc4S6S(b1-4)GlcNAc,-0.105
same,glycan array binding signal (z-score),[15],-0.112
same,glycan array binding signal (z-score),[16],-0.273
same,glycan array binding signal (z-score),[17],3.11
same,glycan array binding signal (z-score),GlcNAc(b1-3)Man,-0.164
same,glycan array binding signal (z-score),[18],-0.203
same,glycan array binding signal (z-score),[19],-0.229
same,glycan array binding signal (z-score),Man(a1-3)[Man(a1-6)]Man,-0.26
same,glycan array binding signal (z-score),[20],-0.266
same,glycan array binding signal (z-score),[21],-0.211
same,glycan array binding signal (z-score),[22],-0.244
same,glycan array binding signal (z-score),[23],1.98
same,glycan array binding signal (z-score),[24],-0.229
same,glycan array binding signal (z-score),[25],-0.326
same,glycan array binding signal (z-score),[26],-0.302
same,glycan array binding signal (z-score),[27],-0.173
same,glycan array binding signal (z-score),[28],1.79
same,glycan array binding signal (z-score),[29],2
same,glycan array binding signal (z-score),[30],0.011
same,glycan array binding signal (z-score),[31],-0.157
same,glycan array binding signal (z-score),[32],-0.239
same,glycan array binding signal (z-score),[33],-0.302
same,glycan array binding signal (z-score),[34],-0.232

# From the supplement of paper PMC8728848
